Experimental data reported in PubChem BioAssay AID817 (Emory University Molecular Libraries Screening Center, 2007).
About 300 (0.21%) of roughly 140,000 compounds were called active.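 Rule for the calls: active = z-score above 3 at both the 24 hr and the 30 hr optical density reads; inactive = the rest, inconclusive results apart.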 The list comes from a sample in which actives are over-represented; it also holds similar structures and randomly drawn compounds.

Assay: growth rescue of sdo1-depleted yeast, primary screen, S. cerevisiae, bone marrow failure model (AID 817);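 note: z-score against mean and SD of all compound wells on the same plate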
Conditions: S. cerevisiae sdo1-depleted JHY4D growth rescue, at 10 µM, stronger effect = higher value, pdr5 snq2 efflux-pump mutant strain
[1] = OD600, measured here: growth rescue at 24 h

SMILES: CCCn1c(=O)c2c(C(F)(F)F)cc(-c3cccs3)nc2n(CCC)c1=O
- z-score (OD600 30 h): 1.32 (inactive)
- z-score [1]: 2.13

SMILES: CCn1c(SCC(=O)N/N=C/C=C/c2ccccc2[N+](=O)[O-])nnc1-c1ccccc1
- z-score (OD600 30 h): 0.43 (inactive)
- z-score [1]: -0.06

SMILES: Cc1cc(C(=O)NNC(=S)NC(C)c2ccccc2)cs1 (centres undefined)
- z-score (OD600 30 h): 0.17 (inactive)
- z-score [1]: -0.18

SMILES: c1cncc(-c2nnc3n2C2(CCCCC2)Cc2ccccc2-3)c1
- z-score (OD600 30 h): -0.05 (inactive)
- z-score [1]: -0.69

SMILES: Cc1ccc(-c2nnc(SCC(=O)N/N=C/c3cccs3)n2-c2ccc(C)cc2)cc1
- z-score (OD600 30 h): 0.44 (inactive)
- z-score [1]: 0.52

SMILES: COc1ccc2c(Cl)c(-c3nnco3)sc2c1
- z-score (OD600 30 h): -1.26 (inactive)
- z-score [1]: -0.79

SMILES: COc1cccc(-c2nnc(NC(=O)c3ccc(S(=O)(=O)N(CC(C)C)CC(C)C)cc3)o2)c1
- z-score (OD600 30 h): 5.73 (active)
- z-score [1]: 8.93

SMILES: NC(=O)CCC(NS(=O)(=O)c1ccc(Cl)cc1)C(=O)NCc1ccccc1Cl (centres undefined)
- z-score (OD600 30 h): -0.28 (inactive)
- z-score [1]: -1.21

SMILES: CCOc1ccc2c(=O)c(-c3ccc4c(c3)OCCCO4)c(C)oc2c1
- z-score (OD600 30 h): 0.07 (inactive)
- z-score [1]: -0.34

SMILES: CN(C)C(CNC(=O)c1ccc(S(=O)(=O)NCc2ccco2)cc1)c1ccccc1 (centres undefined)
- z-score (OD600 30 h): 0.96 (inactive)
- z-score [1]: 0.68

SMILES: CC(C)NC(=S)N1CCN(S(C)(=O)=O)CC1
- z-score (OD600 30 h): 0.56 (inactive)
- z-score [1]: 0.03

SMILES: S=C(NCCc1ccccc1)NCc1ccccc1Cl
- z-score (OD600 30 h): -1.82 (inactive)
- z-score [1]: -1.22

SMILES: O=C(OCC(=O)c1c[nH]c2ccccc12)c1cccc(O)c1
- z-score (OD600 30 h): 0 (inactive)
- z-score [1]: 0

SMILES: Cc1ccc(C(C)C)cc1OCCN1CCCC1
- z-score (OD600 30 h): -1.51 (inactive)
- z-score [1]: -0.59

SMILES: COC(=O)c1sccc1NC(=O)COc1ccc(Cl)cc1
- z-score (OD600 30 h): -0.81 (inactive)
- z-score [1]: 0.03

SMILES: CCCCC(=O)N/N=C(\C)CC(=O)Nc1cc(Cl)ccc1OC
- z-score (OD600 30 h): 0.09 (inactive)
- z-score [1]: -0.2

SMILES: O=[N+]([O-])c1cccc(S(=O)(=O)N2CCCCCC2)c1
- z-score (OD600 30 h): 0.38 (inactive)
- z-score [1]: -0.08

SMILES: CCN(C(=O)COc1cccnc1[N+](=O)[O-])C1CCS(=O)(=O)C1 (centres undefined)
- z-score (OD600 30 h): 0.14 (inactive)
- z-score [1]: 0.45

SMILES: CCOC(=O)c1c(/N=C/C2C(=O)CC(C)(C)CC2=O)sc(C)c1C
- z-score (OD600 30 h): 0.94 (inactive)
- z-score [1]: 1.36

SMILES: COc1ccc2c(c1)C(SCC(=O)NCc1ccccc1)CC(C)(C)O2 (centres undefined)
- z-score (OD600 30 h): -0.16 (inactive)
- z-score [1]: -0.58

SMILES: Cc1ccc2[nH]c(C(=O)O)c(NC(=O)c3ccccc3[N+](=O)[O-])c2c1
- z-score (OD600 30 h): 1.28 (inactive)
- z-score [1]: 1.83

SMILES: CC1(C)C=C2[C@H]3CC[C@@H]4[C@@]5(C)CCC(=O)C(C)(C)[C@@H]5CC[C@@]4(C)[C@]3(C)CC[C@@]2(C(=O)O)CC1
- z-score (OD600 30 h): -0.02 (inactive)
- z-score [1]: -0.53

SMILES: COc1ccc(-c2csc(NC(=O)COC(=O)c3ccc(Br)o3)n2)cc1
- z-score (OD600 30 h): 1.63 (inactive)
- z-score [1]: 1.52

SMILES: Cc1nc2scc(-c3cccs3)c2c(=O)n1N
- z-score (OD600 30 h): 0.14 (inactive)
- z-score [1]: -0.79

SMILES: O=C(/C=C/c1ccccc1[N+](=O)[O-])NCC1CCCO1 (centres undefined)
- z-score (OD600 30 h): 1.67 (inactive)
- z-score [1]: 2.05

SMILES: O=C(Nn1c(-c2ccc(Cl)cc2)nc2ccccc2c1=O)c1cccnc1Cl
- z-score (OD600 30 h): 0.6 (inactive)
- z-score [1]: 0.56

SMILES: C#CCOCCOCCOCCNc1nc(N2CCN(C(=O)[C@H](C(C)C)n3cc(CCO)nn3)CC2)nc(N2CCN(C(=O)[C@H]([C@@H](C)CC)n3cc(CCCN=C(N)N)nn3)CC2)n1
- z-score (OD600 30 h): 1.22 (inactive)
- z-score [1]: 1.32

SMILES: Cc1ccc(C)c(NC(=O)CCC(=O)NNC(=O)c2cccs2)c1
- z-score (OD600 30 h): 0.52 (inactive)
- z-score [1]: -0.15

SMILES: CCC1CCCCN1C(=S)Nc1ccc(C(C)=O)cc1 (centres undefined)
- z-score (OD600 30 h): -0.29 (inactive)
- z-score [1]: -0.44

SMILES: COc1ccccc1N1CCN(C(=O)C(=O)N/N=C/c2ccccc2F)CC1
- z-score (OD600 30 h): 1.25 (inactive)
- z-score [1]: 0.28

SMILES: CC(NC(=S)Nc1ccccc1)C1COc2ccccc2O1 (centres undefined)
- z-score (OD600 30 h): -0.7 (inactive)
- z-score [1]: 0.37

SMILES: CCN(CC)S(=O)(=O)c1cc([N+](=O)[O-])ccc1N=Nc1c(O)n(C)c2ccccc12
- z-score (OD600 30 h): -0.62 (inactive)
- z-score [1]: 0.64

SMILES: COc1cc(/C=C/C(=O)OCC(=O)Nc2cccc(Oc3ccccc3)c2)ccc1O
- z-score (OD600 30 h): -0.4 (inactive)
- z-score [1]: 0.4

SMILES: CCOc1ccc(C(=O)NC(=S)Nc2ccc(N3CCOCC3)c(Cl)c2)cc1[N+](=O)[O-]
- z-score (OD600 30 h): -1.76 (inactive)
- z-score [1]: -1.28

SMILES: Cc1[nH]c2ccccc2c1/C=N/NC(=O)CNC(=O)c1ccc2c(c1)OCO2
- z-score (OD600 30 h): 1.92 (inactive)
- z-score [1]: 3.35

SMILES: COCCOC(=O)c1c(C)oc2cc(Br)c(OCC(N)=O)cc12
- z-score (OD600 30 h): 0.6 (inactive)
- z-score [1]: 0.18

SMILES: CCOc1cccc(OCCCOc2cccc3cccnc23)c1
- z-score (OD600 30 h): -1.11 (inactive)
- z-score [1]: -0.59

SMILES: Cc1ccccc1C1=NC(C(F)(F)F)(C(F)(F)F)c2c(n(-c3ccc(F)cc3)c(=O)[nH]c2=O)N1
- z-score (OD600 30 h): 0.91 (inactive)
- z-score [1]: 1.23

SMILES: CC(C)NC(=S)N1CCN(C(c2ccccc2)c2ccccc2)CC1
- z-score (OD600 30 h): -1.16 (inactive)
- z-score [1]: -1.01

SMILES: CSCC[C@H](NC(=O)OC(C)(C)C)C(=O)N/N=C/c1cc2ccc(C)cc2nc1Cl
- z-score (OD600 30 h): -1.17 (inactive)
- z-score [1]: -0.96

SMILES: CN(c1ccccc1)S(=O)(=O)c1ccc(Cl)c(C(=O)NCCc2c[nH]c3ccccc23)c1
- z-score (OD600 30 h): 0.35 (inactive)
- z-score [1]: 0.28

SMILES: CC1CCCC(NC(=O)COC(=O)[C@@H]2CC(O)CN2S(=O)(=O)c2ccc3c(c2)OCCO3)C1C (some centres undefined)
- z-score (OD600 30 h): 1.03 (inactive)
- z-score [1]: 1.42

SMILES: Cc1cc(OCCN2CCCC2)cc(C(C)C)c1
- z-score (OD600 30 h): -1.32 (inactive)
- z-score [1]: -1.82

SMILES: Cc1ccc(N=C2NC(=O)c3cccc([N+](=O)[O-])c32)cc1
- z-score (OD600 30 h): 0.32 (inactive)
- z-score [1]: 0.33

SMILES: O=c1[nH]c2ccccc2s1
- z-score (OD600 30 h): 0.98 (inactive)
- z-score [1]: 1.68

SMILES: CC[C@H]1OC(=O)[C@H](C)[C@@H](O[C@H]2C[C@@](C)(OC)[C@@H](O)[C@H](C)O2)[C@H](C)[C@@H](O[C@@H]2O[C@H](C)C[C@H](N(C)C)[C@H]2O)[C@](C)(O)C[C@@H](C)[C@@H]2N[C@@H](COCCOC)O[C@H]([C@H]2C)[C@]1(C)O
- z-score (OD600 30 h): 2.24 (inactive)
- z-score [1]: 2.51

SMILES: COc1cc(OC)c(-n2cc(-c3ccc(Cl)cc3)[nH]c2=O)cc1Cl
- z-score (OD600 30 h): 0.21 (inactive)
- z-score [1]: 1.29

SMILES: COc1ccc(C)cc1Nc1nc(-c2c(C)[nH]c3ccccc23)cs1
- z-score (OD600 30 h): -0.39 (inactive)
- z-score [1]: -0.09

SMILES: Cc1ccc(/C=N/NC(=O)CNC(=O)COc2ccccc2)o1
- z-score (OD600 30 h): 1.11 (inactive)
- z-score [1]: 1.1

SMILES: Cc1ccc(S(=O)(=O)/N=C(/Nc2ccccn2)c2ccc(Cl)cc2)cc1
- z-score (OD600 30 h): -1.04 (inactive)
- z-score [1]: -0.87

SMILES: COc1cc(OC)c(C(=O)OC(C)C(=O)Nc2cc(C(F)(F)F)ccc2Cl)cc1OC (centres undefined)
- z-score (OD600 30 h): -0.55 (inactive)
- z-score [1]: -0.89

SMILES: Cc1ccc(Nc2ccc(C(N)=O)cc2[N+](=O)[O-])cc1
- z-score (OD600 30 h): 0.35 (inactive)
- z-score [1]: 0.28
